Inconclusive results are not listed. Entries that show only a call come without a potency. Values without a mark were called inactive. Active and inactive are the calls of the source. Unless noted, the call rests on the fitted dose curve.
Experiment: qHTS assay for small molecule agonists of the antioxidant response element (ARE) signaling pathway (AID 743202; active means well fitted activation curve with a large enough effect in the signal ratio in the repeat runs, not every such curve was filed as active; the % refers to the signal ratio; further: potency means the concentration at half of the fitted maximal effect)
Details: HepG2 ARE-bla reporter, beta-lactamase FRET, 16 h; series mostly up to 73.3 µM
Outline: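 After 16 hours of compound treatment at 37 C, HepG2 cells with a stably integrated ARE-driven beta-lactamase reporter were loaded 2 hours at room temperature with LiveBLAzer B/G FRET substrate and fluorescence intensity measured.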

| SMILES | Potency | activation |
| --- | --- | --- |
| c1ccc(SSc2ccccc2)cc1 | inactive |  |
| Cl[Si](Cl)(c1ccccc1)c1ccccc1 | inactive |  |
| Cc1cc(C(C)(C)C)cc(C)c1CC1=NCCN1 | inactive |  |
| CC(C)OC(=O)C(O)(CC(=O)O)CC(=O)O | inactive |  |
| C[C@@H](O)[C@H](N)C(=O)O | inactive |  |
| OC/C=C/CO | 21.6 µM (active) |  |
| C=Cc1ccccc1C=C | inactive |  |
| CCOC(=O)Cn1cccc1-c1nc(-c2ccc(OC)cc2)c(-c2ccc(OC)cc2)s1 | 7.5 µM (active) |  |
| CN(C)Cc1ccccc1O | inactive |  |
| O=C(O)[C@H](O)[C@@H](O)[C@H](O[C@@H]1O[C@H](CO)[C@H](O)[C@H](O)[C@H]1O)[C@H](O)CO | inactive |  |
| O=C(O)O |  | -11.2% [at 8.36 µM] |
| C[C@H]1NCc2cc(-c3ccc4c(=O)c(C(=O)O)cn(C5CC5)c4c3OC(F)F)ccc21 | inactive |  |
| CC(C)(c1cc(Br)c(OCC(Br)CBr)c(Br)c1)c1cc(Br)c(OCC(Br)CBr)c(Br)c1 (stereo unspecified) | inactive |  |
| O=C(O)c1cccc(C(F)(F)F)c1 | inactive |  |
| Clc1ccnc(Cl)n1 | inactive |  |
| CN1CCCCC1CCN1c2ccccc2Sc2ccc(S(C)=O)cc21 (stereo unspecified) | inactive |  |

| SMILES | Potency | activation |
| --- | --- | --- |
| Cc1cc(C(C)(C)C)c(O)c(C)c1Cn1c(=O)n(Cc2c(C)cc(C(C)(C)C)c(O)c2C)c(=O)n(Cc2c(C)cc(C(C)(C)C)c(O)c2C)c1=O | inactive |  |
| Cc1ccc(-c2ccccc2)cc1 | inactive |  |
| C=C(C)C(=O)OCCCCCCCCCC | inactive |  |
| COC(=O)c1ccccc1OC | inactive |  |
| C=C(C)c1cccc(C(=C)C)c1 | inactive |  |
| CCCC1CCC(=O)CC1 | inactive |  |
| OC1CCCc2ccccc21 (stereo unspecified) | inactive |  |
| CCCCN(CCCC)CC(O)c1cc(Cl)cc2c1-c1ccc(Cl)cc1/C2=C/c1ccc(Cl)cc1 (stereo unspecified) | inactive |  |
| O=[N+]([O-])c1ccc(F)c(Cl)c1 | inactive |  |
| CCN(CCN)c1cccc(C)c1 | inactive |  |
| CCCCC/C=C\C/C=C\CCCCCCCC(=O)O | 61.1 µM (active) |  |
| CCc1cccc(CC)c1NC(=O)CN(CC(=O)O)CC(=O)O | inactive |  |
| CC(C)(C)C1CCC(=O)CC1 | inactive |  |
| COc1cc(S(=O)(=O)O)c(C)cc1N=Nc1c(O)ccc2cc(S(=O)(=O)O)ccc12 | inactive |  |
| OC[C@H]1O[C@H](O[C@H]2O[C@H](CO)[C@@H](O)[C@H](O)[C@H]2O)[C@H](O)[C@@H](O)[C@@H]1O | inactive |  |

Experiment: qHTS assay for small molecule agonists of the antioxidant response element (ARE) signaling pathway - cell viability counter screen (AID 743203); further: nearly all actives have a fitted effect of over 55% in size
Details: ARE-bla HepG2 viability, CellTiter-Glo luminescence, 16 h; series mostly up to 73.3 µM
Outline: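 Luminescence read-out (CellTiter-Glo, 30 min at room temperature) measured cell viability in the same wells as the ARE beta-lactamase reporter. HepG2 ARE-bla cells were treated with compounds for 16 hrs at 37C/5% CO2.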

| SMILES | Potency | viability change, negative = cytotoxic |
| --- | --- | --- |
| c1ccc(SSc2ccccc2)cc1 | inactive |  |
| Cl[Si](Cl)(c1ccccc1)c1ccccc1 | inactive |  |
| Cc1cc(C(C)(C)C)cc(C)c1CC1=NCCN1 | inactive |  |
| C[C@@H](O)[C@H](N)C(=O)O | inactive |  |
| OC/C=C/CO | inactive |  |
| C1CCC(SSC2CCCCC2)CC1 | inactive |  |
| C=Cc1ccccc1C=C | inactive |  |
| CCOC(=O)Cn1cccc1-c1nc(-c2ccc(OC)cc2)c(-c2ccc(OC)cc2)s1 | inactive |  |
| CN(C)Cc1ccccc1O | inactive |  |
| O=C(O)[C@H](O)[C@@H](O)[C@H](O[C@@H]1O[C@H](CO)[C@H](O)[C@H](O)[C@H]1O)[C@H](O)CO | inactive |  |
| O=C(O)O |  | 6.5% [at 8.36 µM] |
| C[C@H]1NCc2cc(-c3ccc4c(=O)c(C(=O)O)cn(C5CC5)c4c3OC(F)F)ccc21 | inactive |  |
| CC(C)(c1cc(Br)c(OCC(Br)CBr)c(Br)c1)c1cc(Br)c(OCC(Br)CBr)c(Br)c1 (stereo unspecified) | inactive |  |
| O=C(O)c1cccc(C(F)(F)F)c1 | inactive |  |
| CCCCCCOC(=O)C(C)CC (stereo unspecified) | inactive |  |
| Clc1ccnc(Cl)n1 | inactive |  |
| CN1CCCCC1CCN1c2ccccc2Sc2ccc(S(C)=O)cc21 (stereo unspecified) | inactive |  |
| Cc1cc(C(C)(C)C)c(O)c(C)c1Cn1c(=O)n(Cc2c(C)cc(C(C)(C)C)c(O)c2C)c(=O)n(Cc2c(C)cc(C(C)(C)C)c(O)c2C)c1=O | inactive |  |

| SMILES | Potency | viability change, negative = cytotoxic |
| --- | --- | --- |
| Cc1ccc(-c2ccccc2)cc1 | inactive |  |
| C=C(C)C(=O)OCCCCCCCCCC | inactive |  |
| COC(=O)c1ccccc1OC | inactive |  |
| C=C(C)c1cccc(C(=C)C)c1 | inactive |  |
| O=C1CCc2cc(OCCCCc3nnnn3C3CCCCC3)ccc2N1 | inactive |  |
| CCCC1CCC(=O)CC1 | inactive |  |
| O=C(Nc1ccc2c(O)c(N=Nc3ccc(N=Nc4ccc(S(=O)(=O)O)cc4)cc3)c(S(=O)(=O)O)cc2c1)c1ccccc1 | inactive |  |
| OC1CCCc2ccccc21 (stereo unspecified) | inactive |  |
| O=[N+]([O-])c1ccc(F)c(Cl)c1 | inactive |  |
| O=C(/C=C/c1ccccc1)OC/C=C/c1ccccc1 | inactive |  |
| CCN(CCN)c1cccc(C)c1 | inactive |  |
| CCC(C)n1ncn(-c2ccc(N3CCN(c4ccc(OC[C@H]5CO[C@](Cn6cncn6)(c6ccc(Cl)cc6Cl)O5)cc4)CC3)cc2)c1=O (stereo partly specified) | inactive |  |
| CCCCC/C=C\C/C=C\CCCCCCCC(=O)O | inactive |  |
| CCc1cccc(CC)c1NC(=O)CN(CC(=O)O)CC(=O)O | inactive |  |
| CC(C)(C)C1CCC(=O)CC1 | inactive |  |
| COc1cc(S(=O)(=O)O)c(C)cc1N=Nc1c(O)ccc2cc(S(=O)(=O)O)ccc12 | inactive |  |
| OC[C@H]1O[C@H](O[C@H]2O[C@H](CO)[C@@H](O)[C@H](O)[C@H]2O)[C@H](O)[C@@H](O)[C@@H]1O | inactive |  |

Reference: PubChem BioAssay (Tox21)
